In the supplement of paper PMC3334620:
Over roughly 33,000 sequences, “E-score (-0.5 to 0.5)” has its median near -0.012; the highest 2% begin near 0.29. The sample holds the highest values, similar sequences and a random draw of the others, so the mix is not that of the screen.

Target: T1, Ybr033w (UniProt P38073)
T1 sequence: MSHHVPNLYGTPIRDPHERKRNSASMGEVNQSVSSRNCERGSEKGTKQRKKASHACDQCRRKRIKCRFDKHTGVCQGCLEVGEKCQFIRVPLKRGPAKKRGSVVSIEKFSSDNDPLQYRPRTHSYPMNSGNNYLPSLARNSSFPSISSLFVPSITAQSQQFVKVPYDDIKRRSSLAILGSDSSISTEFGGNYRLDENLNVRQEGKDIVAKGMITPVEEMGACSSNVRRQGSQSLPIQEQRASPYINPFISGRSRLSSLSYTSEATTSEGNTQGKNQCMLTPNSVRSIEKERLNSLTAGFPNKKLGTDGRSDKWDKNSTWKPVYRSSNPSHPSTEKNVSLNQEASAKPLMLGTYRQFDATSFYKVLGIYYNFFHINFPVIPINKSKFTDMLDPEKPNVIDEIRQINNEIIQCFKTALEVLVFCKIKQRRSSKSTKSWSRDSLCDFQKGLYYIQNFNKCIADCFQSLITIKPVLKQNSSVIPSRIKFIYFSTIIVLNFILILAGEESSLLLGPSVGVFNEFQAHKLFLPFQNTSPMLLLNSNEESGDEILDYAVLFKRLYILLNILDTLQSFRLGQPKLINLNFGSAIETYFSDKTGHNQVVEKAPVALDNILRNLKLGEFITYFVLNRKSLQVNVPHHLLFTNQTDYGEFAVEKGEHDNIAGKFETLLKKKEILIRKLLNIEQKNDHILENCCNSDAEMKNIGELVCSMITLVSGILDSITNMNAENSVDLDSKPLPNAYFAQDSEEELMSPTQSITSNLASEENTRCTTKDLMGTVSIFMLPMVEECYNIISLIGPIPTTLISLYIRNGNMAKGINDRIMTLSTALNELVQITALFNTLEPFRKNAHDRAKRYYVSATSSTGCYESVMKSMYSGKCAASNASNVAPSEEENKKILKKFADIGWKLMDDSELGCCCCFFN
Assay: PBM E-score (8-mer binding enrichment) (E-score (-0.5 to 0.5)); higher = stronger / more preferred TF binding
Conditions: protein concentration: 200 nM; construct: GST-full length
Experimental: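 Universal 'all 10-mer' protein binding microarrays (Agilent AMADID 015681) probed with GST-tagged S. cerevisiae TFs (full-length or DBD) made by in vitro transcription/translation (PURExpress), about 100-200 nM. Bound TF was detected with fluorescent anti-GST. Each ungapped 8-mer (which stands for itself and its reverse complement) is scored by the PBM enrichment score (E-score), a modified Wilcoxon-Mann-Whitney statistic from -0.5 to +0.5, computed with the Universal PBM Analysis Suite. Scale: above 0.35 generally sequence-specific binding.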

| Sequence | PBM E-score |
| --- | --- |
| AGCGGCAT | 0.0383 |
| CAGAGTAA | -0.0159 |
| CAAAATTC | 0.308 |
| AGTATATG | 0.0561 |
| AAAATATC | 0.304 |
| ATTTTCAG | 0.148 |
| GCGAGGAA | 0.125 |
| GTACAGAC | -0.1 |
| CATTATTA | 0.243 |
| AGATTCTA | 0.106 |
| GAATACTA | 0.204 |
| ATAATATA | 0.321 |
| CGTAATTC | 0.0565 |
| ATAAAAAA | 0.164 |
| GTGGAAAA | 0.298 |
| GTATAAAA | 0.289 |
| AAAGGAAA | 0.303 |
| GGCGTGAC | -0.141 |
| AATCGAAG | 0.108 |
| CAATGAAG | 0.0396 |
| ATTTCCGG | 0.298 |
| AGGATGAA | 0.187 |
| AGGGATCA | 0.169 |
| AAATTTTA | 0.171 |
| TAACGGAA | 0.153 |

| Sequence | PBM E-score |
| --- | --- |
| CATCTATA | 0.188 |
| AGTGAATC | 0.0239 |
| TGGGGAAA | 0.0688 |
| AAGATTTC | 0.169 |
| CAGTTTGA | 0.206 |
| TACTCACA | 0.158 |
| GTCAAGAA | 0.146 |
| ATAGCCAT | 0.0973 |
| AGCGCTTC | 0.016 |
| TAATATAA | 0.379 |
| CTATTTTC | 0.284 |
| CACCCCAG | 0.0316 |
| CATAACGG | 0.0155 |
| ATTTTTGC | 0.308 |
| CGACGTAG | -0.223 |
| CGACGGTA | -0.0307 |
| ACGGAAGA | 0.338 |
| AAGGAACA | 0.283 |
| GGTGGAAA | -0.00937 |
| GTAATAAA | 0.198 |
| CTGCGTGA | 0.0319 |
| AGTACAAT | 0.302 |
| AACAAACA | 0.193 |
| ACTGCTAC | 0.0898 |
| AACATATA | 0.298 |

| Sequence | PBM E-score |
| --- | --- |
| AGGATAAG | -0.0801 |
| CCGAAGGC | -0.11 |
| AGCCAATA | -0.0344 |
| GGAATTCC | -0.236 |
| CACCTCTC | -0.283 |
| AGCACTGC | -0.022 |
| CTGGAGAA | -0.115 |
| TGACCACA | 0.0413 |
| AATTTTAT | 0.331 |
| CGAATAGA | -0.0851 |
| ACTGCGAA | -0.0623 |
| AATATCGG | 0.198 |
| ATCATTAG | 0.16 |
| CCCCAAGA | -0.0572 |
| ATTGATCC | 0.466 |
| AAGATCCG | -0.0767 |
| GATTAACA | 0.396 |
| TCTGCGCA | 0.0104 |
| ATTAACAC | 0.368 |
| GAATAACC | 0.113 |
| GTCCACAA | 0.0077 |
| AGGAAAAC | 0.12 |
| CTTATTAC | 0.115 |
| ATCTTCCG | 0.438 |
| GAAACTTA | 0.332 |

| Sequence | PBM E-score |
| --- | --- |
| GTTCATTA | 0.221 |
| AGCACAGC | 0.0732 |
| AGATGCAG | 0.0243 |
| GTAATTAA | 0.105 |
| AAAAACAA | 0.321 |
| ATATATTG | 0.14 |
| CATTGAAA | 0.29 |
| CTTCATTA | 0.291 |
| TAATAAGA | 0.184 |
| ATTTATTG | 0.0954 |
| CTAATAAC | 0.216 |
| CCAAGCTC | -0.0526 |
| GTGTTAGA | 0.0758 |
| GGGGGAAA | -0.124 |
| GGATCAAA | 0.367 |
| ACAGAAGA | 0.0639 |
| ATTCGGAA | 0.269 |
| CATATTAG | 0.202 |
| ATAATTGG | 0.157 |
| GCGGGAAA | 0.128 |
| ACACGTGT | -0.0649 |
| AGGCATAA | -0.0986 |
| AAAATACA | 0.254 |
| ATTAATCG | 0.166 |
| CAGGGAAC | 0.0159 |

| Sequence | PBM E-score |
| --- | --- |
| CTGTAGGA | 0.0305 |
| CCATATTA | 0.146 |
| AATACTCG | 0.22 |
| AAAAAAGC | 0.171 |
| TACGACTA | 0.0548 |
| GCTTATAA | 0.147 |
| CAACTATG | 0.102 |
| ATACAAAA | 0.311 |
| ATTGTAGA | 0.295 |
| AGAACAGG | -0.125 |
| CTCATTTA | 0.0742 |
| GATACTGA | 0.0886 |
| GCTGCAGA | -0.101 |
| CATATACA | 0.324 |
| AGGAAATG | 0.146 |
| ACGAAGAC | -0.177 |
| AAAGCTTC | -0.0172 |
| CGTATAAC | 0.0815 |
| ATGCCCGA | -0.106 |
| CCGCCTGA | -0.172 |
| CCACTACC | -0.149 |
| GATTGTTA | 0.0997 |
| CCCCTTTC | -0.262 |
| AAGTCTTA | -0.00514 |
| ACTCCCCT | -0.002 |

| Sequence | PBM E-score |
| --- | --- |
| AAAAATTG | 0.221 |
| TATTTACA | 0.21 |
| ATGACTGG | -0.17 |
| AGTTCTTA | 0.171 |
| CGAGACCA | -0.0425 |
| CGCAGGTC | -0.168 |
| AGAGTCTA | -0.16 |
| AATTTTGC | 0.142 |
| TCGACCGA | -0.0438 |
| AAATGATA | 0.345 |
| AGGTGGAC | -0.104 |
| ATTTATTC | 0.361 |
| ATGGCCTG | -0.16 |
| GAATAAAA | 0.207 |
| ACGGAAAT | 0.313 |
| CCAAAATA | 0.182 |
| AGGCTCAT | -0.0489 |
| GATACATC | -0.0274 |
| GACACACC | -0.0728 |
| AGCACAAG | -0.0143 |
| GGATGAAC | 0.292 |
| CGTTCTTA | 0.0158 |
| AGCCAGGG | -0.362 |
| GTTTATTA | 0.276 |
| TACTGCCA | 0.038 |

| Sequence | PBM E-score |
| --- | --- |
| CCTATTTC | 0.124 |
| AGTGGTCG | -0.159 |
| AGATTAAG | 0.214 |
| GCTGCTAC | -0.175 |
| CTGTTGTC | -0.0159 |
| AAATGATC | 0.328 |
| CGCTCCTA | -0.101 |
| AAAAAATT | 0.237 |
| AAACGTTC | 0.0667 |
| AGTTGTAT | 0.0541 |
| ATTTAATA | 0.325 |
| AATCCTAA | 0.0561 |
| TATATTAA | 0.324 |
| CATTTCTC | 0.176 |
| GGACCGAA | 0.061 |
| GACATTAA | 0.166 |
| TAACTATA | 0.242 |
| GTCCTTCA | -0.0408 |
| TAGTAATA | 0.241 |
| ATATTTAA | 0.372 |
| ATATTCAA | 0.3 |
| GTATTAAC | 0.0593 |
